Common to all, as to test: NCI-60 one-dose screen, 48 h (100 = growth as untreated, 0 = no growth, -100 = all killed)
Conditions in all cases: 10 µM unless noted

The test system of assay [1] is SK-MEL-2 melanoma.
In assay [2] the test system is EKVX NSCLC.
Assay [3] has as its system SN12C renal.
The subject of assay [4] is UO-31 renal.
For assay [5], the system named is TK-10 renal.
Assay [6] deals with ACHN renal.
Assay [7] concerns CAKI-1 renal.
For assay [8], the system named is CCRF-CEM leukemia.
Assay [9] relates to MOLT-4 leukemia.
Assay [10] has as its system A498 renal.

Where “and” joins values, the source holds several entries; their conditions need not be identical. Equal values may be shown once. Compounds without any hit were thinned out: in the full panel of roughly 83,000, 20% have a hit.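 Cell lines were cultured in 96-well plates, exposed to a single compound concentration, and assessed for percent growth 48 hours later.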 Unmarked numbers belong to inactive results. Calls of active or inactive are those of the source. Rule for the calls: active = growth percent below 10; inactive = the rest.

The text below walks through data of PubChem BioAssay (NCI).

Turning to `CCCCCCC(C)c1ccccc1O` (centres undefined) (tested in a mixture with another compound), the growth in assay [1] was 123%; in assay [2] it was 110%; in [3], 106%; in assay [4] it was 99.1%; in assay [5], 119%; in assay [6], 110%. For the same compound, the growth is 90.1% in assay [7], 99.1% in assay [8] and 102% in assay [9].

For the compound `COc1cc(/C=C(/C)C[N+](=O)[O-])ccc1O`, the growth in assay [1] is 96.9%; in [2] it was 109%; in assay [3], 86.3%; in assay [4] it was 73.3%; in assay [5], 87.4%; in [6] it was 95.9%. In addition, the values for the growth in assay [7], in [8] and in [9] were 84.3%, 56.9% and 80.6%, respectively.

Consider `Cn1c2c(c3ccccc31)CCN1C[C@@H]3CCCC[C@H]3C[C@@H]21`, for which the growth in assay [1] is -2.5% (active); in assay [2], 26.3%; in assay [3] it was 32.7%; in [4], 22.9%; in assay [5], 32.2%; in [7], 18.9%. Moreover, the growth is -5.89% (active) in assay [10], 25.2% in assay [8] and 31.3% in assay [9].

As for `Cc1ccnc(NC(c2ccccc2)c2ccc3cccnc3c2O)c1` (centres undefined), the growth in [1] was 50.4%; in [2], 33.5%; in [3], 38.8%; in assay [4], 14.8%; in assay [6], 28.5%; in assay [7], 14.7%. Further, the growth in [10] was 77.3%; in assay [8] it was 16.4%; in assay [9], 18%.

As for `N[C@H](C(=O)O)[C@@H]1CC(Cl)=NO1`, the growth in assay [1] is 46.3% [20 µM]; in assay [2] it was 23.6% [20 µM]; in assay [3], 19.6% [20 µM]; in assay [4], 34.8% [20 µM]; in [5], 24.7% [20 µM]; in assay [7], 18.3% [20 µM]. Moreover, the growth in [10] is 13.6% [20 µM]; in assay [8] it was 19% [20 µM]; in assay [9], 23.5% [20 µM].

Turning to `CN(C)c1ccc(C(=C2C=CC(=[N+](C)C)C=C2)c2ccc(N(C)C)cc2)cc1` (tested in a mixture with another compound), the growth in assay [1] was -66.9% (active); in [2] it was -35.6% (active); in assay [3], -48.3% (active); in assay [4], -80.8% (active); in assay [5], -79.2% (active); in [6], -98.6% (active). Further, the figures for the growth in assay [7], in assay [10] and in assay [9] were -43.7% (active), -93.2% (active) and -23.7% (active), respectively.

As for `CN=C(N)N/N=C(\C)c1ccc2c(c1)Cc1cc(/C(C)=N/NC(N)=NC)ccc1-2`, the growth in assay [1] was -60.6% (active); in assay [2] it was 6.23% (active); in assay [3] it was -49.4% (active); in assay [4] it was 6.24% (active); in assay [5], -4.01% (active); in assay [7] it was 23.4%. For the same compound, the figures for the growth in assay [10], in [8] and in [9] were -32.7% (active), -3.32% (active) and -10.8% (active), respectively.

Consider `CCC(CC)COC(=O)c1ccc(O)c(O)c1`, for which the growth was 85.6% in [1]; 93.7% in assay [2]; 45.8% in [3]; 26.3% in assay [4]; 82.5% in assay [5]; 40.6% in assay [7]. The growth is 15.2% in assay [8] and 30.3% in assay [9].

As to `C1=C(c2ccccc2)C(c2ccc(OCCN3CCCCC3)cc2)Oc2ccccc21` (centres undefined), the growth in [1] was 77.3%; in [2], 69.1%; in [3], 55.3%; in assay [4], 56.7%; in assay [5] it was 74.9%; in [7], 30%. Besides, the growth in assay [10] was 94%; in [8], 37.5%; in assay [9] it was 47.1%.

With `Cc1ccc(C(=Nc2ccccc2)N=P(c2ccccc2)(c2ccccc2)c2ccccc2)cc1`, the growth is -51.8% (active) in assay [1]; -16.8% (active) in [2]; -10.1% (active) in [3]; -79.6% (active) in assay [4]; 2.97% (active) in [6]; -32.1% (active) in assay [7]. Moreover, the growth in assay [10] is -56.7% (active); in assay [8], -30.2% (active); in assay [9], 1.64% (active).

As for `CCCCCCCCCCCCCCCCCCOP(=O)([O-])OC1CC[N+](C)(C)CC1`, the growth in assay [1] is -14.6% (active); in [2], 36.3% and 41.5%; in assay [3] it was 19.9% and 24.9%; in [4] it was -5.55% (active) and -40.1% (active); in assay [5], -79.1% (active) and -93.8% (active); in assay [7] it was -9.45% (active) and -42.7% (active). The growth is -21.6% (active) and -25.3% (active) in [10]; -2.22% (active) and -53% (active) in assay [8]; -44.9% (active) and -49.8% (active) in [9].

In the case of `O=C1NC(=O)/C(=C/C=C/c2ccccc2)S1`, the growth in assay [1] was -6.31% (active); in assay [2], 62.5%; in assay [3], 50.6%; in assay [4], 34.1%; in [5] it was 91.8%; in [7], 25.5%. In addition, the growth in assay [10] is 69.7%.

Take `c1ccc2c(c1)Nc1cc3ccccc3cc1N2`: the growth in assay [1] is 84%; in [2], 56.4%; in [3], 54.6%; in assay [4] it was 17.6%; in assay [5], 93.3%; in assay [7], 38%. Further, the figures for the growth in [10], in assay [8] and in assay [9] were 81.9%, 26.5% and 20.9%, respectively.
